Results filed as inconclusive are left out. Calls of active or inactive are those of the source. Calls come from the whole dose curve; as a rule, active = well fitted inhibition curve with a large enough effect; inconclusive = small, poorly fitted or top-dose-only effect, or effect the other way; inactive = flat fitted curve, though single readings scatter. Positions of bridges follow the written chain, without caps; N, C: chain ends. Non-standard residues stand in square brackets, D forms with d. Residues, ends and D or L forms follow the SMILES beside them. ξ: configuration not given here. *: point of attachment. ξDab(CH2SO3H) = NC(CCNCS(=O)(=O)O)C(=O)O; Heptanoyl(6-Me) = CC(C)CCCCC(=O)*; Octanoyl(6-Me) = CCC(C)CCCCC(=O)*; Dab = NCC[CH](N)C(=O)O
target: Menin (Homo sapiens) (UniProt O00255); experiment: Confirmation of Inhibitors Targeting the Menin-MLL Interaction in MLL Related Leukemias: Confirmation in an HTRF (commercial TR-FRET) Assay using His-tagged menin and biotin-labeled MLL peptide; conditions: His-menin / biotin-MLL peptide binding; series mostly up to 126 µM
Sequence (O00255 whole entry, looked up): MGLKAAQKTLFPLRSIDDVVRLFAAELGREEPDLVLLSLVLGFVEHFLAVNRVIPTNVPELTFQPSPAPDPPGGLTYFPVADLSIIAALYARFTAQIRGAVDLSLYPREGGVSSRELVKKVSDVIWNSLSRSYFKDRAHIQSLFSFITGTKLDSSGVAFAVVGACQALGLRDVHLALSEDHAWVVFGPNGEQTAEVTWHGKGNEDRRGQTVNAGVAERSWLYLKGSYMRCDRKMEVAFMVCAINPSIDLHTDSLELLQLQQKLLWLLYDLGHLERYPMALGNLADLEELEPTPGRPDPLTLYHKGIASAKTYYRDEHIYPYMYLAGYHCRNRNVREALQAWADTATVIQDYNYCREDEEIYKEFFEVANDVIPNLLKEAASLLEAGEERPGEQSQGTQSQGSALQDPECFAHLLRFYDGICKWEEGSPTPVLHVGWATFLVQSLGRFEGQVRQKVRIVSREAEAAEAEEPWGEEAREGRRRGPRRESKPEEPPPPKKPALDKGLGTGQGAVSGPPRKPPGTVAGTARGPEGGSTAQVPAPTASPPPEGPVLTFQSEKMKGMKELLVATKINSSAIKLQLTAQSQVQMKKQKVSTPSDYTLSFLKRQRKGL
In short: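 Compounds were incubated 1 hr at ambient with a preformed His6-menin (200 nM)/biotinylated MLL-w.t. peptide (80 nM) complex in Tris pH 7.5 buffer; anti-His Eu-cryptate (3.5 nM) and SA-XL665 (10 nM) added, TR-FRET read after 1h.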
Potency is the fitted concentration of half-maximal effect.

Potency, inactive:
CN1C[C@@H]2C[C@H]1CN2c1cc2c(cc1F)c(=O)c(C(=O)O)cn2C1CC1, CN1[C@H](CC(=O)c2ccccc2)CCC[C@H]1C[C@@H](O)c1ccccc1, COC(=O)COc1ccc(C(C2C(=O)CC(C)(C)CC2=O)C2C(=O)CC(C)(C)CC2=O)cc1, CC(c1ccncn1)N(C)Cc1nc(-c2ccc(C(F)(F)F)cc2)no1 (stereo unspecified), COc1ccc(CNC(=O)C(c2ccc(O)cc2)N(Cc2ccco2)C(=O)c2snc(C(N)=O)c2N)cc1 (stereo unspecified), CCOc1ccc(C2Nc3ccc4ccccc4c3-c3c2c(=O)oc2ccccc32)cc1 (stereo unspecified), CCC(C)C1NC(=O)C(CCNCS(=O)(=O)O)NC(=O)C(NC(=O)C(CCNCS(=O)(=O)O)NC(=O)C(NC(=O)C(CCNCS(=O)(=O)O)NC(=O)CCCCC(C)C)C(C)O)CCNC(=O)C(C(C)O)NC(=O)C(CCNCS(=O)(=O)O)NC(=O)C(CCNCS(=O)(=O)O)NC(=O)C(C(C)CC)NC1=O (stereo unspecified) ({Heptanoyl(6-Me)}-[ξDab(CH2SO3H)]T[ξDab(CH2SO3H)][Dab][ξDab(CH2SO3H)]II[ξDab(CH2SO3H)][ξDab(CH2SO3H)]T; lactam 4-C; configuration not given here), COc1cccc(OC)c1NC(=O)CN1CCN(C)CC1, CCCC(=O)NC(c1ccccc1Cl)c1ccc2cccnc2c1O (stereo unspecified), CCOc1ccccc1N(CC(=O)Nc1ccccc1C(=O)N1CCCC1)S(C)(=O)=O, O=C(NNCS(=O)(=O)O)c1ccncc1, CCOc1ccc(CCNC(=O)C(C)N2C(=O)CC(C)(C)Sc3ccccc32)cc1 (stereo unspecified), Cc1ccccc1CN1CCN(C(C)C(=O)NCc2ccccc2)CC1 (stereo unspecified), CC1CN(c2c3c(nc4ncnn24)CCCC3)CC(C)O1 (stereo unspecified), COc1ccc(NC(=O)NC2(C(=O)N3CCOCC3)CCCCC2)cc1, O=C(CSc1nc(O)cc(=O)n1-c1ccccc1)c1ccc(Br)cc1, CCCCC(=O)NC(=S)Nc1nnn(CCC)n1, CC1CCCCN1S(=O)(=O)c1ccc(C(=O)Nc2ccccc2-c2nc3ccccc3[nH]2)cc1 (stereo unspecified), CCC(=O)NC(=S)Nc1ccc(NC(=S)NC(=O)c2ccc(C)cc2)cc1, CCCn1c(=O)c(C(=O)Nc2ccccc2C(=O)OCC)c(O)c2ccccc21, Cc1cc(C)c2c(=O)cc(C(=O)NCc3ccccc3)oc2c1, NC(=O)C1CCN(C2=C(Cl)C(=O)c3ccccc3C2=O)CC1, CCOc1ccc(-c2nn(-c3ccccc3)cc2/C=C2\SC(N)=NC2=O)cc1C, CCC(C)CCCCC(=O)NC(CCN)C(=O)NC(C(=O)NC(CCN)C(=O)NC1CCNC(=O)C(C(C)O)NC(=O)C(CCN)NC(=O)C(CCN)NC(=O)C(CC(C)C)NC(=O)C(Cc2ccccc2)NC(=O)C(CCN)NC1=O)C(C)O (stereo unspecified) ({Octanoyl(6-Me)}-[Dab]T[Dab][Dab][Dab]FL[Dab][Dab]T; lactam 4-C; configuration not given here), Cc1ccc(C2=NN(C(=O)c3ccccc3F)C(c3ccccc3F)C2)cc1 (stereo unspecified), O=C(N/N=C/c1cn(-c2cccs2)nc1-c1ccccc1)c1ccccc1O, Cc1cc2c(N)cccc2nn1, Cn1c(=O)n(C)c2cc3[nH]cnc3cc21, O=C(Nc1ccc(F)c(Cl)c1)c1cc(-c2ccco2)on1, Cc1ccccc1-c1cncnc1NC1CCNCC1, Cc1ccc(C#CC(C)(O)C(C)(C)C)cn1 (stereo unspecified), CCc1oc2ccccc2c1C(=O)c1cc(Br)c(O)c(Br)c1

Potency, active:
CC(=O)Nc1ccc(-c2cc(-c3ccc(NC(C)=O)cc3)nc(-c3ccc(NC(C)=O)cc3)n2)cc1 79.4 µM, Cc1sc2ncnc(NC3CCN(Cc4ccccc4)CC3)c2c1C 126 µM, N=C1c2ccccc2CN1c1ccc(N2CCOCC2)c(S(=O)(=O)Nc2ccc(Cl)cc2)c1 79.4 µM, CC(C)Sc1nc(N2CCOCC2)c2c3c(sc2n1)COC(C)(C)C3 316 µM
